Records with an inconclusive call do not appear. Active and inactive are the calls of the source. Calls follow the shape of the dose curve; as a rule, active = well fitted cell-killing curve with a large enough effect; inconclusive = small, poorly fitted or top-dose-only effect, or effect the other way; inactive = no such curve, though single readings can be large or run the other way.
Assay: Viability qHTS for spleen associated tyrosine kinase inhibitor (SYKi) drug resistant MV4-11 cells (AID 1963824); also: nearly all actives have a fitted effect of over 35% in size
Details: SYKi-resistant MV4-11 viability, CellTiter-Glo, 72 h; series mostly up to 45 µM
Summary of the method: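 SYK inhibitor-resistant MV4-11 AML cells, 500 per well, added to predispensed compounds and incubated 72 hr at 37 C, 5% CO2. Viability measured by CellTiter-Glo luminescence after 10 min at room temperature.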
Potency is read from the fitted curve at half-maximal effect.

SMILES	Potency
O=C(CNC(=O)c1cccc(C(F)(F)F)c1)N[C@@H]1CCN(Cc2ccc(Cl)cc2)C1	23.1 µM (active)
CC#C[C@@H](CC(=O)O)c1ccc(OCc2ccc(CN3CCC4(C=Cc5ccccc54)CC3)s2)cc1	11.6 µM (active)
O=C(C1OC1/C=C/c1ccc2c(c1)OCO2)N1CCCCC1 (stereo unspecified)	inactive
CCOc1ccc(S(=O)(=O)N2CCCCCC2)c2ccccc12	20.6 µM (active)
Oc1ccc([C@H]2COc3cc(O)ccc3C2)cc1	13 µM (active)
COc1ccccc1-c1nc(SCC(=O)Nc2ccc(C)c(C)c2)n[nH]1	16.4 µM (active)
